The source of these data is PubChem BioAssay (NCATS).

Assay [1] is described as follows: Quantitative High-Throughput drug screen in 47 multiple myeloma cell lines against the NCATS MIPE library collection: H1112_PLB cell viability assay (AID 1918967; further: nearly all actives have a fitted effect of over 30% in size; further: potency means the concentration at half of the fitted maximal effect). Put shortly:
(§1)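 We plated 500 myeloma cells per well, pinned in MIPE 4.0 compounds, and incubated for 48 hours at 37C. ATP was then quantified with CellTiter-Glo, with DMSO and media-only wells defining 100% and 0%.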

Assay [2] is described as follows: Quantitative High-Throughput drug screen in 47 multiple myeloma cell lines against the NCATS MIPE library collection: KMS27_JCRB cell viability assay (AID 1918970). Further: nearly all actives have a fitted effect of over 30% in size. Further: potency means the concentration at half of the fitted maximal effect. Put shortly: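 Luminescent ATP read-out (CellTiter-Glo, 5 min at room temperature) after 48 h compound exposure of 500 KMS27_JCRB cells per well; DMSO wells define full viability and media-only wells zero.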

Assay [3] in a line: Quantitative High-Throughput drug screen in 47 multiple myeloma cell lines against the NCATS MIPE library collection: KMS12BM_JCRB cell viability assay (AID 1918971). Further: potency means the concentration at half of the fitted maximal effect; nearly all actives have a fitted effect of over 35% in size. The method in brief:
(§2)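 Inhibition of cell viability is measured here. Each line was plated at 500 cells per well, treated with MIPE 4.0 drugs, kept 48 hours at 37C, then assayed for ATP content by CellTiter-Glo luminescence.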

Assay [4] can be described thus: Quantitative High-Throughput drug screen in 47 multiple myeloma cell lines against the NCATS MIPE library collection: KMS12PE_JCRB cell viability assay (AID 1918972). Further: nearly all actives have a fitted effect of over 30% in size. Further: potency means the concentration at half of the fitted maximal effect. On viability: series mostly up to about 46 µM. Put shortly: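 Myeloma cell lines, 500 cells per well, exposed to MIPE 4.0 library compounds for 48 h at 37C, 5% CO2. Viability from ATP by CellTiter-Glo luminescence; normalised to DMSO (100%) and media-only (0%) wells.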

A short description of assay [5]: Quantitative High-Throughput drug screen in 47 multiple myeloma cell lines against the NCATS MIPE library collection: KMS20_JCRB cell viability assay (AID 1918973). Further: nearly all actives have a fitted effect of over 45% in size. The method in brief: as §1
Assay [6] can be described thus: Quantitative High-Throughput drug screen in 47 multiple myeloma cell lines against the NCATS MIPE library collection: KMS26_JCRB cell viability assay (AID 1918975). Further: nearly all actives have a fitted effect of over 45% in size. Further: potency means the concentration at half of the fitted maximal effect. Put shortly:
as §2

Assay [7] can be described thus: Quantitative High-Throughput drug screen in 47 multiple myeloma cell lines against the NCATS MIPE library collection: NCIH929_DSMZ cell viability assay (AID 1918978). Further: nearly all actives have a fitted effect of over 35% in size. Further: potency means the concentration at half of the fitted maximal effect. Put shortly:
(§3)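 500 cells/well per myeloma line exposed to pinned MIPE 4.0 compounds for 48 h at 37 °C, 5% CO2. Viability read as ATP by CellTiter-Glo luminescence, normalised to DMSO-only (100%) and media-only (0%) wells.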

Assay [8] in a line: Quantitative High-Throughput drug screen in 47 multiple myeloma cell lines against the NCATS MIPE library collection: OCIMY1_PLB cell viability assay (AID 1918979). Further: series mostly up to about 46 µM; nearly all actives have a fitted effect of over 35% in size. Put shortly:
as §3

The nature of assay [9]: Quantitative High-Throughput drug screen in 47 multiple myeloma cell lines against the NCATS MIPE library collection: MM1R_ATCC cell viability assay (AID 1918981). Further: nearly all actives have a fitted effect of over 35% in size. Further: potency means the concentration at half of the fitted maximal effect. Put shortly:
as §3

Assay [10] is described as follows: Quantitative High-Throughput drug screen in 47 multiple myeloma cell lines against the NCATS MIPE library collection: LP1_DSMZ cell viability assay (AID 1918982). Further: nearly all actives have a fitted effect of over 35% in size. Further: potency means the concentration at half of the fitted maximal effect. Put shortly: as §3
Assay [11] can be described thus: Quantitative High-Throughput drug screen in 47 multiple myeloma cell lines against the NCATS MIPE library collection: OCIMY7_PLB cell viability assay (AID 1918987). Further: nearly all actives have a fitted effect of over 65% in size. Further: potency means the concentration at half of the fitted maximal effect. Put shortly:
as §3

A short description of assay [12]: Quantitative High-Throughput drug screen in 47 multiple myeloma cell lines against the NCATS MIPE library collection: Karpas25_ECACC cell viability assay (AID 1918968; further: nearly all actives have a fitted effect of over 35% in size; further: potency means the concentration at half of the fitted maximal effect). Put shortly: as §1
Assay [13] in a line: Quantitative High-Throughput drug screen in 47 multiple myeloma cell lines against the NCATS MIPE library collection: KMS28PE_JCRB cell viability assay (AID 1918983). Further: nearly all actives have a fitted effect of over 35% in size. Further: potency means the concentration at half of the fitted maximal effect. The method in brief: as §3
A short description of assay [14]: Quantitative High-Throughput drug screen in 47 multiple myeloma cell lines against the NCATS MIPE library collection: MMM1_PLB cell viability assay (AID 1918976). Put shortly:
as §3

Assay [15] can be described thus: Quantitative High-Throughput drug screen in 47 multiple myeloma cell lines against the NCATS MIPE library collection: MM1S_ATCC cell viability assay (AID 1918980). Further: nearly all actives have a fitted effect of over 45% in size. Further: potency means the concentration at half of the fitted maximal effect. The method in brief:
as §3

Assay [16] in a line: Quantitative High-Throughput drug screen in 47 multiple myeloma cell lines against the NCATS MIPE library collection: L363_DSMZ cell viability assay (AID 1918984). Further: nearly all actives have a fitted effect of over 40% in size. Further: potency means the concentration at half of the fitted maximal effect. Put shortly:
as §3

Assay [17] in a line: Quantitative High-Throughput drug screen in 47 multiple myeloma cell lines against the NCATS MIPE library collection: KMS34_JCRB cell viability assay (AID 1918985). Further: nearly all actives have a fitted effect of over 40% in size. Further: potency means the concentration at half of the fitted maximal effect. The method in brief: as §3
Assay [18] in a line: Quantitative High-Throughput drug screen in 47 multiple myeloma cell lines against the NCATS MIPE library collection: OCIMY5_PLB cell viability assay (AID 1918988). Further: potency means the concentration at half of the fitted maximal effect; nearly all actives have a fitted effect of over 65% in size. The method in brief: as §3
Assay [19] in a line: Quantitative High-Throughput drug screen in 47 multiple myeloma cell lines against the NCATS MIPE library collection: MOLP8_DSMZ cell viability assay (AID 1918977). Further: nearly all actives have a fitted effect of over 45% in size. Further: potency means the concentration at half of the fitted maximal effect. Put shortly:
as §3

Records with an inconclusive call do not appear. Activity calls are given as the source filed them. The call rests on the fitted dose curve; in most records, active means well fitted curve in the direction sought with a large enough effect; inconclusive means small, poorly fitted or top-dose-only effect, or another doubt; inactive means no such curve, though single readings can be large; an effect the other way counts as inactive or inconclusive.

On to `Nc1nc2[nH]cc(CCc3ccc(C(=O)N[C@@H](CCC(=O)O)C(=O)O)cc3)c2c(=O)[nH]1`, for which the Potency in [1] was 6.62 µM (active); in [2] it was 18.7 µM (active); in [3], 20.9 µM (active); in assay [4], 1.32 µM (active). The Potency result in assay [5], in assay [6], in assay [7], in assay [8], in assay [9] and in [10] was “inactive” throughout. In addition, the Potency result in [11] is “inactive”.
Turning to `CNC(=O)c1ccc(C)c(-n2c(C)cc(OCc3ccc(F)cc3F)c(Br)c2=O)c1`, the Potency in assay [1] is 7.43 µM (active); in assay [12], 8.33 µM (active); in assay [3] it was 20.9 µM (active); in assay [4], 18.7 µM (active); in assay [7], 5.9 µM (active); in assay [11], 8.33 µM (active).
`NC(=O)C1CCCc2c1[nH]c1ccc(Cl)cc21` (stereo not drawn): the Potency entry in assay [1], in assay [12], in [7], in assay [8], in assay [10] and in assay [13] was “inactive” throughout. Also, the Potency in [4] and in [9] was 14.8 µM (active) each time.
`CCOC(=O)N1CCC(=C2c3ccc(Cl)cc3CCc3cccnc32)CC1`: the Potency result in assay [1], in assay [12], in assay [4] and in assay [16] was “inactive” in each case. The Potency was 23.5 µM (active) in assay [3]; 18.7 µM (active) in assay [6]; 23.5 µM (active) in assay [14]; 7.43 µM (active) in [7]; 29.6 µM (active) in [15]; 26.4 µM (active) in assay [17]. Besides, in assay [18], the Potency is 20.9 µM (active).
Take `CN(C)c1ccc(C2Nc3ccc4ccccc4c3C3=C2C(=O)CC(C)(C)C3)cc1Br` (stereo not drawn): the Potency in assay [1] was 5.26 µM (active); in assay [12], 5.9 µM (active); in assay [4] it was 5.9 µM (active); in assay [6] it was 16.6 µM (active); in assay [13], 23.5 µM (active); in assay [11], 0.935 µM (active). The Potency result in assay [8], in assay [15], in assay [16] and in assay [17] was “inactive” throughout.
In the case of `Fc1ccc(Cl)cc1-c1nc(Nc2ccncc2)c2nccnc2n1`, the Potency entry in assay [1], in [2], in assay [15] and in [11] was “inactive” in each case. The Potency in [4] is 0.469 µM (active); in [7] it was 16.6 µM (active); in assay [17], 1.32 µM (active).
For the compound `O=c1n(CCCN2CCN(c3cccc(Cl)c3)CC2)nc2ccccn12`, the Potency entry in [1], in [2], in assay [5], in assay [6], in assay [7] and in [9] was “inactive” each time. The Potency entry in assay [10], in assay [13], in assay [16] and in assay [17] was “inactive” each time.
Consider `Cc1ccnc(NS(=O)(=O)c2ccc(NC(=O)Nc3ccc(S(=O)(=O)Nc4nccc(C)n4)cc3)cc2)n1`, for which the Potency entry in assay [1], in [7], in assay [8], in [15], in assay [9] and in assay [13] was “inactive” each time. Moreover, the Potency result in assay [17] was “inactive”. The Potency in assay [2] is 20.9 µM (active); in assay [4], 20.9 µM (active); in [11], 23.5 µM (active).
As for `NC(N)=NC(=O)c1nc(Cl)c(N)nc1N`, the Potency is 8.33 µM (active) in [1], 14.8 µM (active) in [2], 9.35 µM (active) in assay [7] and 20.9 µM (active) in assay [15]. Moreover, the Potency result in assay [19], in assay [8] and in assay [10] was “inactive” in each case.
For the compound `Cc1cccc(-c2nn(C(=S)Nc3ccccc3)cc2-c2ccnc3ccccc23)n1`, the Potency in assay [1] is 16.6 µM (active); in assay [6], 6.62 µM (active); in assay [14] it was 16.6 µM (active); in assay [7] it was 2.35 µM (active); in assay [15], 16.6 µM (active); in assay [10], 20.9 µM (active). The Potency in assay [13] is 18.7 µM (active); in assay [18], 1.48 µM (active). The Potency entry in assay [2], in assay [4] and in assay [8] was “inactive” in each case.
On to `CC1(C)SCCN(S(=O)(=O)c2ccc(OCC#CCO)cc2)[C@@H]1C(=O)NO`, for which the Potency entry in assay [1], in assay [2] and in assay [8] was “inactive” throughout. The Potency was 2.96 µM (active) in [6], 16.6 µM (active) in assay [10], 5.26 µM (active) in [11] and 5.26 µM (active) in assay [18].
As for `COc1ccc(C2=N[C@H](c3ccc(Cl)cc3)[C@H](c3ccc(Cl)cc3)N2C(=O)N2CCNC(=O)C2)c(OC(C)C)c1`, the Potency in assay [1] is 18.7 µM (active); in [3] it was 20.9 µM (active); in assay [6] it was 16.6 µM (active); in assay [14] it was 4.69 µM (active); in assay [19], 8.33 µM (active); in assay [7] it was 5.26 µM (active). For the same compound, the Potency in assay [15] is 2.09 µM (active); in [9] it was 2.35 µM (active); in assay [16], 0.059 µM (active); in assay [11], 8.33 µM (active); in assay [18], 18.7 µM (active). For the same compound, the Potency result in assay [8], in assay [10] and in assay [13] was “inactive” in each case.
In the case of `O=c1[nH]cnc2[nH]ncc12`, the Potency result in assay [1], in assay [2], in assay [5], in [19], in assay [7] and in [9] was “inactive” each time. Further, the Potency result in assay [10], in assay [13], in assay [17] and in assay [11] was “inactive” throughout.
As to `N#CC[C@H](C1CCCC1)n1cc(-c2ncnc3[nH]ccc23)cn1`, the Potency result in [1], in assay [19], in assay [7] and in assay [8] was “inactive” throughout. Moreover, the Potency in assay [3] was 23.5 µM (active); in [15], 4.18 µM (active); in assay [11] it was 18.7 µM (active); in assay [18], 20.9 µM (active).
Turning to `CC(C)(Sc1ccc(CCN(CCCCC2CCCCC2)C(=O)NC2CCCCC2)cc1)C(=O)O`, the Potency result in assay [1], in [2], in assay [7] and in assay [16] was “inactive” each time. Also, the Potency was 4.18 µM (active) in assay [15], 23.5 µM (active) in [9], 16.6 µM (active) in assay [10] and 14.8 µM (active) in assay [11].
